In test [1] the target is T1, Ephrin type-B receptor 2 (Homo sapiens) (UniProt P29323).
T1 sequence (whole entry): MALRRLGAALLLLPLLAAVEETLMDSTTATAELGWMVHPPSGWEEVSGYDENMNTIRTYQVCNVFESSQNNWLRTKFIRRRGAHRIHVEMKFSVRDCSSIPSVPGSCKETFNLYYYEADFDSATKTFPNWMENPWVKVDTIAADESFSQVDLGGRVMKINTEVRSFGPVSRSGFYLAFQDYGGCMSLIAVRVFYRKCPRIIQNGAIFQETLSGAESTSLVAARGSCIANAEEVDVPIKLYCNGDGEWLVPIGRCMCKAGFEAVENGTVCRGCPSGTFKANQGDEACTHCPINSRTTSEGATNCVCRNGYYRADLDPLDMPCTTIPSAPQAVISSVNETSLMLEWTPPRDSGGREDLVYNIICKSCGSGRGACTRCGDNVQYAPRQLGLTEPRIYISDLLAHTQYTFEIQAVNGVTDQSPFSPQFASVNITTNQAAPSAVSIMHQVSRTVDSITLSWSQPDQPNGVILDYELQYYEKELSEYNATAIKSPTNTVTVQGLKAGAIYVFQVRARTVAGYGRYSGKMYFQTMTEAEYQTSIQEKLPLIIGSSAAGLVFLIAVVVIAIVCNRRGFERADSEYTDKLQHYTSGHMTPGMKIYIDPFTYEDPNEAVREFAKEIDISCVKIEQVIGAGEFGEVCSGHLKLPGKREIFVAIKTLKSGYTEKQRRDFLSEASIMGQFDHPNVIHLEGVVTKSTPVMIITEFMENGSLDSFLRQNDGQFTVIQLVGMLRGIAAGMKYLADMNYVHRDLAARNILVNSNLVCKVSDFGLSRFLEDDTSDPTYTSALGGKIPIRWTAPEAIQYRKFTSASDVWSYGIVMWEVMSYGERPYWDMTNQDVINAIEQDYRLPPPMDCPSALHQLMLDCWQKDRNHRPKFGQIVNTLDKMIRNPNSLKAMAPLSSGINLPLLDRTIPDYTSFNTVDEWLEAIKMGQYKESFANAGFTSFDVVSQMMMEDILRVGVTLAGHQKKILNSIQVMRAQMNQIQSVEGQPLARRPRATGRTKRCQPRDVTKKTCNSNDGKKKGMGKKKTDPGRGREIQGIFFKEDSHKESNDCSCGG
The conditions noted are these: at 1 µM.

Test [2] addresses T2, Ephrin type-B receptor 3 (Homo sapiens) (UniProt P54753).
T2 sequence (whole entry): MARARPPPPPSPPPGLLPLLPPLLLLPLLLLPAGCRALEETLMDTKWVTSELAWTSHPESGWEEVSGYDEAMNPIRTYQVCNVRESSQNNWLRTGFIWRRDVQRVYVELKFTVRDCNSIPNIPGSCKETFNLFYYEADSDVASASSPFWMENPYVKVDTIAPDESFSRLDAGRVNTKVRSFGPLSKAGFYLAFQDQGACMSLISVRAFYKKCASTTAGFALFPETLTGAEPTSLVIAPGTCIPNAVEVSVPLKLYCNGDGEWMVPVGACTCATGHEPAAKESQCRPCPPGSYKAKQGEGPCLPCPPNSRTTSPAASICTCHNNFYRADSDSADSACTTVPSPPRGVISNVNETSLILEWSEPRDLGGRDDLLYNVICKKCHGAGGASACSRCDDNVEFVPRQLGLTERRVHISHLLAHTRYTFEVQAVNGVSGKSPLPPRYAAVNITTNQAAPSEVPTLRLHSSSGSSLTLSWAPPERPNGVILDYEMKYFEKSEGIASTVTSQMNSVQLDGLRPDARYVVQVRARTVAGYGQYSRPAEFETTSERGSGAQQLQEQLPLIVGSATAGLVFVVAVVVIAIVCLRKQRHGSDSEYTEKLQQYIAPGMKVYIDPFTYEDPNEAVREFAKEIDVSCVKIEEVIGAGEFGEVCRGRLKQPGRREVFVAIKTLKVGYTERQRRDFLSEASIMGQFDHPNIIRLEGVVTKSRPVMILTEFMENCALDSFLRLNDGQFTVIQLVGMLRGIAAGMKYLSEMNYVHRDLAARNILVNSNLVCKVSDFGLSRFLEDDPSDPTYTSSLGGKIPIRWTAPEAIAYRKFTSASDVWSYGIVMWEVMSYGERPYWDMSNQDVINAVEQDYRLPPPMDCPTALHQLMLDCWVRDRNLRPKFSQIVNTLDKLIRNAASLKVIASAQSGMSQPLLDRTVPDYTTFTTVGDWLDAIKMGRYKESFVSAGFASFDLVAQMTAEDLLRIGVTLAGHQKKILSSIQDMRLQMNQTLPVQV
The conditions noted are these: at 0.1 µM.

In test [3] the target is T2, Ephrin type-B receptor 3 (Homo sapiens). To be noted: at 1 µM.
For test [4], the target named is T3, Ephrin type-B receptor 4 (Homo sapiens) (UniProt P54760).
T3 sequence (whole entry): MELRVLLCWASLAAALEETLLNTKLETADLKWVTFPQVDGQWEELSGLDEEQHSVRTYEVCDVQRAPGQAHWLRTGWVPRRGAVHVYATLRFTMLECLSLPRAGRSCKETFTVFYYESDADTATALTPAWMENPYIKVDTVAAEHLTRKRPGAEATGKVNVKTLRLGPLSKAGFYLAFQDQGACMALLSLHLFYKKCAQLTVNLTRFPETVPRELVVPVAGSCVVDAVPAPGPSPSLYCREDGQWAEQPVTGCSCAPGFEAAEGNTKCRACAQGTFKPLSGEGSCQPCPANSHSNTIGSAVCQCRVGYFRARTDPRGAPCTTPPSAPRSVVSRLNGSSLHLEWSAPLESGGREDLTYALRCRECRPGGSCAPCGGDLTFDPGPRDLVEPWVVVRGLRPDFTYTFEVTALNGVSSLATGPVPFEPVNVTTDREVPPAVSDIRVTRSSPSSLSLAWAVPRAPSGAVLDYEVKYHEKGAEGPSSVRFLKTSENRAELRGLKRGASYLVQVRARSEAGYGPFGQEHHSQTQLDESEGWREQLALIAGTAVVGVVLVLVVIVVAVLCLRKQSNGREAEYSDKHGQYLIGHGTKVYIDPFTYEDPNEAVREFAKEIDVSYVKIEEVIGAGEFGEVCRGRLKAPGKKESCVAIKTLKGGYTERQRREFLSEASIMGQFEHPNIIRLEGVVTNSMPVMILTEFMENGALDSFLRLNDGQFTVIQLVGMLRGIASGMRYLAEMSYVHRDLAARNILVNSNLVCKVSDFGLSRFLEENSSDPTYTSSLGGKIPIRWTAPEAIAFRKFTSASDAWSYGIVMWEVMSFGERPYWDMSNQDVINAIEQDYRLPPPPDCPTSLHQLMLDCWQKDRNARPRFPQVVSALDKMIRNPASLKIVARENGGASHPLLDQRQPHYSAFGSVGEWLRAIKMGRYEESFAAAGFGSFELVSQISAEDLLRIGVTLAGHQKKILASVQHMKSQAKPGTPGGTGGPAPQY
To be noted: at 0.1 µM.

Test [5] addresses T3, Ephrin type-B receptor 4 (Homo sapiens). To be noted: at 1 µM.
Test [6] concerns the target Receptor tyrosine-protein kinase erbB-2 (Homo sapiens) (UniProt P04626). The conditions noted are these: at 0.1 µM.
For test [7] the target is unchanged. The conditions noted are these: at 1 µM.
In test [8] the target is Receptor tyrosine-protein kinase erbB-4 (Homo sapiens) (UniProt Q15303). To be noted: at 0.1 µM.
Chain of Receptor tyrosine-protein kinase erbB-4 (Homo sapiens) (Q15303 whole entry): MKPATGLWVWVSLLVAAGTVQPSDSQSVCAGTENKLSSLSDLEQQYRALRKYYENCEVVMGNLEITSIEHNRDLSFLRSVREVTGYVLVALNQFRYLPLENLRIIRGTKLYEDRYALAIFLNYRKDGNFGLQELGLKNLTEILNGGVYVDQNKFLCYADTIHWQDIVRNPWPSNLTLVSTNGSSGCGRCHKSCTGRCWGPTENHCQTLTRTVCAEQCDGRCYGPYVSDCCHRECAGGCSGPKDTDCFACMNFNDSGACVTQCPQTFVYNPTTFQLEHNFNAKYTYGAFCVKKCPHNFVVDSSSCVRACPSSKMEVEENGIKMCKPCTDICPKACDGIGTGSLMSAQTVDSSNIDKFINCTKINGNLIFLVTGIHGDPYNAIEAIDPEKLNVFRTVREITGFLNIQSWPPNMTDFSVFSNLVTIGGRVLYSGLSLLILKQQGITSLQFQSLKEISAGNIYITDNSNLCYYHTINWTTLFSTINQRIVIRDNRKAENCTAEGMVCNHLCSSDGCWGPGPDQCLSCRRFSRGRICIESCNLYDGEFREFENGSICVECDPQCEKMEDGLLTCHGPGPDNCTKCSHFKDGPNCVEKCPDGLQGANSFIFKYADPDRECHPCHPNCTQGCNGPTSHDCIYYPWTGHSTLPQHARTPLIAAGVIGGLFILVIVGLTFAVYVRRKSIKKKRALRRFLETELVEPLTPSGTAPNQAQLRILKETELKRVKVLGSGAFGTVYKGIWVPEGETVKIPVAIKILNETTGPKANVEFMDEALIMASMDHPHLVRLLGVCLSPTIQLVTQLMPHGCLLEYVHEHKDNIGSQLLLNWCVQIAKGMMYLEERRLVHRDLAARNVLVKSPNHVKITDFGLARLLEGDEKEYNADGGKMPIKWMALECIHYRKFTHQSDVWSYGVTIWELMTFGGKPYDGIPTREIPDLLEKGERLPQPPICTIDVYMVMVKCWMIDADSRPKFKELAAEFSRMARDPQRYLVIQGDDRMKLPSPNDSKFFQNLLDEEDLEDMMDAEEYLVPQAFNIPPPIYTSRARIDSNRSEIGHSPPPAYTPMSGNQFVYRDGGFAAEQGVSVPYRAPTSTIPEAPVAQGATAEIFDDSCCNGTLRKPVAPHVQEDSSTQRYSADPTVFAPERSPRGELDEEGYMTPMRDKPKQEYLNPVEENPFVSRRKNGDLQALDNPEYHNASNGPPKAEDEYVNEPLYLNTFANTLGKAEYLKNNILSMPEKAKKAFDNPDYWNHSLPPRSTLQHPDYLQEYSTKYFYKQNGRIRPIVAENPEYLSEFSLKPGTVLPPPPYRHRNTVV
Test [9] has the same target. To be noted: at 1 µM.
In test [10] the target is Tyrosine-protein kinase Fer (Homo sapiens) (UniProt P16591). The conditions noted are these: at 0.1 µM.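 Note: reported figures are averaged percent inhibition of FER.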
Chain of Tyrosine-protein kinase Fer (Homo sapiens) (P16591 whole entry, looked up): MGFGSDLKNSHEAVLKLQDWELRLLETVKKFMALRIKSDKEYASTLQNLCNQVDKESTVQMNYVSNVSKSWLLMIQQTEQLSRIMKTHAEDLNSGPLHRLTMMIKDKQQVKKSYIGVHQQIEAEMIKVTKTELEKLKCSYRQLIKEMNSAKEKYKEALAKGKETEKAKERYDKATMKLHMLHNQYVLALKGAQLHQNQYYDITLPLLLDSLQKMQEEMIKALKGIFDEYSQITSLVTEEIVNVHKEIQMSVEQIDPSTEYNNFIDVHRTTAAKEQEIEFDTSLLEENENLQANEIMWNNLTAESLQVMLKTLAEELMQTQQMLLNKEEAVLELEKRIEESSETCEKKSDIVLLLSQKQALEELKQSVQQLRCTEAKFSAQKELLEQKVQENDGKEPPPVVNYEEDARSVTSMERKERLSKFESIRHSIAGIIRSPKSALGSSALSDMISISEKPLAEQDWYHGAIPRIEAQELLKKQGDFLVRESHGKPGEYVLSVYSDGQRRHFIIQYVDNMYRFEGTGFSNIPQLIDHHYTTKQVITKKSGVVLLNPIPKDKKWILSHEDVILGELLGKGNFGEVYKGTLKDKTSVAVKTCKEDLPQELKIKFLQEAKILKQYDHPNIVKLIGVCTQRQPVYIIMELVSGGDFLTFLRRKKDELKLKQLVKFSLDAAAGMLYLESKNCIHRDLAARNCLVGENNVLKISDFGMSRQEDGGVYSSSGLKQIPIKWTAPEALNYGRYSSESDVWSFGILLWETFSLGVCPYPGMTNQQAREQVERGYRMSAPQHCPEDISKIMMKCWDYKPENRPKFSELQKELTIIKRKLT

Chain of Receptor tyrosine-protein kinase erbB-2 (Homo sapiens) (P04626 whole entry): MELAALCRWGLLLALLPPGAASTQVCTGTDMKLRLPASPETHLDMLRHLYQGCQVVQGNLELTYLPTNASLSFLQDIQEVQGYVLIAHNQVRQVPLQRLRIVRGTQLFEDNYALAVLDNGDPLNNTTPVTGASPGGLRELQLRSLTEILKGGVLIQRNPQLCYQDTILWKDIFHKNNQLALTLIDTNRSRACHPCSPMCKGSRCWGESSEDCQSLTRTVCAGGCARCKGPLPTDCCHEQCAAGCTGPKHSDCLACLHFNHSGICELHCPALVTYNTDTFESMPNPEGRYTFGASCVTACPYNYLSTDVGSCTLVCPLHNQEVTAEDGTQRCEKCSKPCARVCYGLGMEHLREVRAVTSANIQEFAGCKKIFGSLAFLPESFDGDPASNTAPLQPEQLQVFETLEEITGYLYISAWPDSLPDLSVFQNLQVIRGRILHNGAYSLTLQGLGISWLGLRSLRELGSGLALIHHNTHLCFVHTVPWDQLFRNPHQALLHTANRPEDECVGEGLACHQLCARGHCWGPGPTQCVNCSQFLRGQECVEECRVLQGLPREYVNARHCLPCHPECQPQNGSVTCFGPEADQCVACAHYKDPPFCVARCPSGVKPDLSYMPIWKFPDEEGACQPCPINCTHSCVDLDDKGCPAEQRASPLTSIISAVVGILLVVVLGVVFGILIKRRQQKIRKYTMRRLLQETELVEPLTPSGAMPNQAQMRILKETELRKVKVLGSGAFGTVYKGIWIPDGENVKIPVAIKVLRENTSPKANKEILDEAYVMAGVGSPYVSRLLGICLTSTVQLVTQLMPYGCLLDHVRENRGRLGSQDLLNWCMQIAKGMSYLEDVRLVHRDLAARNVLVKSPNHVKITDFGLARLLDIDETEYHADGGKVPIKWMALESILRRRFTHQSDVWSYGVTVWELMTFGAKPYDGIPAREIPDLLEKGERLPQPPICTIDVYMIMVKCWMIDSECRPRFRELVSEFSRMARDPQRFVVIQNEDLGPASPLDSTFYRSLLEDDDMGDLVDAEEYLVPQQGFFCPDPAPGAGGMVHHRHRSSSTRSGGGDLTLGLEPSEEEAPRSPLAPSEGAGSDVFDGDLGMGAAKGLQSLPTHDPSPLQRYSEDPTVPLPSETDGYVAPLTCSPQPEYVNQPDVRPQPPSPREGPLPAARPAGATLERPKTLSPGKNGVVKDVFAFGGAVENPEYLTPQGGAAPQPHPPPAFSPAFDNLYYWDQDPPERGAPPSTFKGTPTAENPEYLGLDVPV

In the case of `COC(=O)c1ccc2c(c1)C(=Cc1cc(Br)c(O)c(Br)c1)C(=O)N2`, the inhibition – broadly, the relative decrease from the control value, in per cent – was 7.02% in [1]; 2.1% in test [2]; 3.26% in [3]; 2.41% in [4]; 3.68% in test [5]; -0.98% in [6]. In addition, the inhibition was 3.44% in test [7], 3.22% in test [8], 14.2% in [9] and -1.52% in test [10].

As for `N#Cc1c(NC(=O)c2ccccc2F)sc2c1CCCC2`, the inhibition was -0.34% in test [1]; 3.63% in test [2]; 0.77% in test [3]; -2.29% in [4]; 0.07% in test [5]; -3.55% in [6]. For the same compound, the inhibition in [7] is 1.39%; in test [8], -2.08%; in test [9], 0.66%; in test [10], -1.19%.

With `CC(C)c1ccc2c(c1)NC(=O)/C2=N/Nc1ccc(S(N)(=O)=O)cc1`, the inhibition in [1] is 3.71%; in [2], 0.49%; in test [3] it was 1.76%; in test [4], 1.07%; in test [5], 0.29%; in [6], 3%. In addition, the inhibition stood at 2.17% in test [7], 1.45% in [8], 2.39% in test [9] and 0.16% in test [10].

In the case of `[O-][S+]1CCN(Cc2ccc(-c3ccc4ncnc(Nc5ccc(OCc6ccccc6)c(Cl)c5)c4c3)o2)CC1`, the inhibition in test [1] is 5.17%; in test [2], 0.63%; in [3], 1.88%; in [4], -0.7%; in test [5] it was -0.05%; in test [6], 37.5%. In addition, the inhibition in test [7] is 72.6%; in [8], 69.6%; in [9], 84.3%; in [10] it was -2.55%.

As to `CCOc1nccc2c1nc(-c1nonc1N)n2CC`, the inhibition in test [1] was found to be 13.1%; in [2] it was 1.72%; in test [3] it was 2.82%; in [4] it was 2.78%; in [5] it was 0.5%; in test [6], 3.01%. For the same compound, the inhibition stood at 9.5% in [7], 6.98% in test [8], 18% in [9] and 5.59% in test [10].

With `COc1cccc(-n2ncc3c(N/N=C/c4ccc(C)cc4)ncnc32)c1`, the inhibition in test [1] stood at 9.45%; in [2] it was 2.7%; in test [3], 4.17%; in [4], 3.6%; in [5], 3.21%; in test [6], 2.26%. Moreover, the inhibition in test [7] was 3.43%; in test [8] it was 6.09%; in [9] it was 11.9%; in [10] it was 8.13%.

Consider `CS(=O)(=O)CCNCc1nc(-c2ccc3ncnc(Nc4ccc(OCc5cccc(C(F)(F)F)c5)cc4)c3c2)cs1`, for which the inhibition in test [1] was 6.37%; in [2], 2.8%; in test [3], 3.98%; in test [4], -1.44%; in [5], 2.09%; in [6], 4.71%. The inhibition in test [7] stood at 4.32%; in [8], 6.42%; in test [9], 25.6%; in test [10] it was 3.78%.

Take `Cc1ccc2c(-c3ccnc(Nc4cccc(C(F)(F)F)c4)n3)c(-c3ccccc3)nn2n1`: the inhibition was determined as 51.7% in test [1]; 3.61% in [2]; 9.16% in test [3]; 7.62% in test [4]; 46.4% in test [5]; 5.37% in test [6]. Also, the inhibition was 37.7% in [7], 40.4% in [8], 79% in test [9] and -8.28% in [10].

The values are drawn from ChEMBL document CHEMBL1961873, “Compounds: GSK PKIS; Assays: Nanosyn kinase panel” (2012).
